Source: PubChem BioAssay
Vif-APOBEC3F blk = blocks the Vif interaction with APOBEC3F; HeLa A3F-eYFP + Vif (tagged APOBEC3F with the HIV-1 protein that degrades it), YFP fluorescence increase; Potency, µM (series often up to 46.1 µM), without a hit: top-dose activity, negative = active; 390,000 compounds, 0.2% hits; AID 602313; further: potency means the concentration at half of the fitted maximal effect; % of control where 0% means no effect; nearly all actives have a fitted effect of over 65% in size
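HeLa cells stably expressing A3F-eYFP plus Vif, plated and incubated overnight at 37 deg C, then exposed to compounds overnight at 37 deg C. Blocked degradation read as raised yellow fluorescence (Ex 488/Em 500-530).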
Vif-A3G inh = Vif-A3G binding inhibition; Potency, µM (series often up to 46.1 µM), inactives show at the highest dose activity, negative = active, most hits filed as inhibitors; AID 602310; Q9HC16; HeLa A3G-eYFP + Vif (tagged APOBEC3G with the HIV-1 protein that degrades it), YFP fluorescence, overnight; 410,000 compounds, 0.076% hits; further: potency means the concentration at half of the fitted maximal effect; on the % scale 0 is the no-effect control and ±100 the full control effect; nearly all actives have a fitted effect of over 60% in size
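Read-out is eYFP fluorescence (Ex 488/Em 500-530) from Vif-expressing HeLa A3G-eYFP cells; more signal means A3G escaped Vif-mediated degradation. Cells plated overnight, compound pinned in, incubated overnight at 37 deg C.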
VDR inh = vitamin D3 receptor (human) inhibition; P11473; VDR-SRC2-3 peptide fluorescence polarization, 2 h; Potency, µM, inactives show max response, negative = inhibition, most hits filed as inhibitors; 400,000 compounds, 0.93% hits; further: potency means the concentration at half of the fitted maximal effect; on the % scale 0 is the no-effect control and ±100 the full control effect
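FP read-out; VDR + SRC2-3 coactivator peptide; 23 nl compound by pintool; 2 h RT incubation; reagents held at 4 deg C, protected from light.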
TSHR antag = human thyrotropin receptor antagonism | P16473 | TSHR-expressing cells, TSH-stimulated cAMP HTRF, 2 h; stronger effect = lower value | activity change, negative = inhibition, % at 11.5 µM | 330,000 compounds, 0.2% hits | AID 504810;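 active means activity change below a set negative limit, meaning inhibition stronger than a set level, cut at about -70% in these data; inconclusive means activity change between two set negative limits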; further: on the % scale 0 is the no-effect control and ±100 the full control effect
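Cell-based HTRF cAMP assay; TSHR cells + compound, TSH EC80 (4nM final), 2 h, 37 deg C. Lysis with anti-cAMP cryptate and cAMP-d2, 30 min RT, read 665/620 nm.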
PLK1 PBD block = blocks phosphopeptide binding to human PLK1 polo-box domain; Plk1 PBD binding of FITC phosphopeptide, fluorescence polarization; Potency, µM, inactives show max response, negative = inhibition, usual class: inhibitors; 360,000 compounds, 2.8% hits; AID 720504; further: potency means the concentration at half of the fitted maximal effect; series mostly up to about 57 µM; on the % scale 0 is the no-effect control and ±100 the full control effect; nearly all actives have a fitted effect of over 65% in size
Target sequence (P53350 whole entry, looked up, the tested form may be a part): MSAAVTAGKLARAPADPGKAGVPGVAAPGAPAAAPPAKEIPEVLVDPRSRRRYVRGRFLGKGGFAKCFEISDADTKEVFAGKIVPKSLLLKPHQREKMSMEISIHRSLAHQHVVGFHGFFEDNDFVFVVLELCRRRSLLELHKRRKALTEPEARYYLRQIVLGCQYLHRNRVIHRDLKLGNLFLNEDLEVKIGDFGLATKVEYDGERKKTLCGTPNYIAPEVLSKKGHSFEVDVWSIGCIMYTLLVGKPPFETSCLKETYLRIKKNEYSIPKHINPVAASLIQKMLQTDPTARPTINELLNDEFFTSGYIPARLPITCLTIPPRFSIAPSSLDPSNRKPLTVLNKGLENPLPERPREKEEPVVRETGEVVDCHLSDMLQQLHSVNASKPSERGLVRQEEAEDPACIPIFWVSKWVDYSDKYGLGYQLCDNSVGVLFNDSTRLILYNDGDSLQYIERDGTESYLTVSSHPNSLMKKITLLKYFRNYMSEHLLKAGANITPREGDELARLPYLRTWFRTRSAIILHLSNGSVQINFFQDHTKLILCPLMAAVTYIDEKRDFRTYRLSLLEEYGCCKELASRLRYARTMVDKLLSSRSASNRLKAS
The depositor's hits bear a star; ? = inconclusive; . = no result given; ! = repeats disagree. A selection: hits, their analogues and other compounds. The true share with any hit is near 3.1%. Unless noted, the call rests on the fitted dose curve; in most records, active means well fitted curve in the direction sought with a large enough effect; inconclusive means small, poorly fitted or top-dose-only effect, or another doubt; inactive means no such curve, though single readings can be large; an effect the other way counts as inactive or inconclusive.

SMILES | Vif-APOBEC3F blk | Vif-A3G inh | VDR inh | TSHR antag | PLK1 PBD block
Cc1ccccc1NNC(N)=S | 1% | 0% | -15% | -1 | -16%
Cc1nc2[nH]c(=S)[nH]c(=O)c2nc1C | 1% | 1% | -18% | . | -11%
COc1cc([C@@H]2c3cc4c(cc3[C@@H](OC3OC5COC(C)OC5C(O)C3O)[C@H]3COC(=O)[C@H]23)OCO4)cc(OC)c1O (some centres not stated) | . | . | 0% | . | .
COc1cc(C)ccc1OCc1cc(C(=O)N2CCCCCC2)no1 | 4% | 3% | ? | 22 | 27µM*
O=C1C(=C2CCCCC2)SC(=S)N1Cc1ccco1 | -3% | -20% | ? | 0 | 21µM*
COc1ccccc1Oc1ccc2c(c1)C(=O)N(c1ccc(C)cc1)C2=O | -3% | 1% | 14% | -2 | -8%
O=C(NCCS(=O)(=O)N1CCN(c2ccccc2)CC1)C1CC(=O)N(c2ccc(F)cc2)C1 (configuration not stated) | 0% | 6% | -22% | 0 | -5%
CN1CCN(c2nc3c(=O)[nH]c(N)nc3n2C2OC(CO)C(O)C2O)CC1 (configuration not stated) | . | 1% | -12% | . | .
Cc1noc(C)c1COC(=O)/C=C/c1ccc(Cl)cc1 | -1% | 3% | ? | 1 | 12µM*
COc1cc(OC)c2c(=O)c(-c3ccccc3)coc2c1 | . | . | -2% | . | .
COc1ccc2c(c1)O[C@@H](c1cccc(C(F)(F)F)c1)[C@H](OC(=O)N[C@H](C)C1CCCCC1)C2=O | . | . | 12% | . | .
COc1ccc(C(=O)NCCSc2ccccc2)cc1OC | -10% | 0% | 35µM* | -2 | 3.4µM*
Cc1noc(C)c1-c1ccc2ncnc(NCc3cccnc3)c2c1 | . | . | -19% | . | .
CC(C)(C)c1ccc(S(=O)(=O)/C=C/C#N)cc1 | . | -11% | 6.3µM* | -19 | .
Cn1c(=O)c2[nH]c(=O)cnc2n(C)c1=S | -4% | 3% | -23% | -6 | 30µM*
Cc1nn(-c2ccccc2)c2c1cc1c(=O)[nH]c(=O)nc-1n2-c1cccc(C(F)(F)F)c1 | -12% | 4% | -20% | . | .
CC(C)c1ccc(S(=O)(=O)/N=C2/C=C(Sc3ncn[nH]3)C(=O)c3ccccc32)cc1 | ? | ? | 10µM* | -41 | 1.5µM*
O=C(NC1CCCC1)C(c1ccc(Cl)cc1)N1CCc2ccccc21 (configuration not stated) | 4% | 3% | 89µM* | 6 | 0%
O=C(O)CCC(=O)NNC(=O)c1ccc([N+](=O)[O-])cc1 | 2% | 3% | ? | 3 | 24µM*
Cc1ccc(S(=O)(=O)N/N=C2/CCCCC2C2CCCCC2)cc1[N+](=O)[O-] (configuration not stated) | -10% | 1% | ? | 5 | 24µM*
O=S(=O)(Nc1cc(Sc2cccc3cccnc23)c(O)c2ccccc12)c1ccccc1 | . | . | . | 9 | .
O=C(NCCc1csc(-c2cccc(F)c2)n1)c1ccco1 | -2% | 0% | 7% | -16 | -12%
NS(=O)(=O)c1cc(C(=O)OCC(=O)c2ccc3c(c2)OCCO3)ccc1Cl | 2% | -2% | -19% | -3 | 30µM*
CC(=O)c1nnn(-c2ccc([N+](=O)[O-])cc2C)c1C | -1% | 0% | -8% | 0 | 24µM*
CN(C)c1ccc(/C=C/c2nc3ccccc3o2)cc1 | . | -116% | . | . | .
SMILES | Vif-APOBEC3F blk | Vif-A3G inh | VDR inh | TSHR antag | PLK1 PBD block
Cn1c(=O)c([N+](=O)[O-])c(-n2ccnc2)c2ccccc21 | ? | -20% | 20µM* | -25 | -6%
COc1ccc(NC(=O)CSc2nc3[nH]c(=O)[nH]c(=O)c3s2)cc1OC | -2% | 3% | -20% | -73* | -9%
Cc1ccc(S(=O)(=O)ON2C(=O)c3ccccc3C2=O)c(C)c1 | -8% | ? | 18µM* | 30 | 7.5µM*
O=C1OC(Nc2nccs2)c2ccccc21 (configuration not stated) | 2% | 3% | ? | -12 | 24µM*
O=C(COC(=O)c1c2c(nc3ccccc13)/C(=C\c1ccco1)CC2)NC1CCCC1 | ? | -18% | -18% | . | 9.5µM*
Cc1ccc2[nH]c(=O)c(CN(C)C(=O)c3cccs3)cc2c1 | 15% | -2% | -12% | 3 | 30µM*
Cc1ccccc1C(=O)N1CCC(C(=O)Nc2ccc(S(=O)(=O)N3CCCC3)cc2)CC1 | 1% | 3% | -18% | 0 | 12µM*
CCC1(C)Cc2c(sc3nn[nH]c(=O)c23)CO1 (configuration not stated) | 0% | 1% | -18% | -8 | 21µM*
CC(=O)Nc1ccc(S(=O)(=O)Nc2nnc(Cc3ccc(Cl)cc3)s2)cc1 | 3% | -4% | -14% | -15 | 27µM*
CN(C(=O)COC(=O)c1ccc([N+](=O)[O-])cc1)c1ccccc1 | 17% | 3% | -22% | -3 | -8%
Oc1c(Cl)cc(Cl)cc1Sc1cc(Cl)cc(Cl)c1O | . | . | 28µM* | -92* | .
CN1C(=O)C[C@@H](C(=O)N[C@@H](Cc2cnc[nH]2)C(=O)N2CCC[C@H]2C(N)=O)NC1=O | . | . | -11% | . | .
Cc1ccc(NS(=O)(=O)c2ccc(Br)cc2)nc1 | 21% | 5% | 23% | 2 | -23%
Cc1occc1C(=O)Nc1ccc(S(N)(=O)=O)cc1 | -7% | -1% | ? | 3 | 21µM*
FC(F)(F)c1ccccc1-c1nc(Nc2ccncc2)c2ccccc2n1 | . | . | 3% | . | .
O=[N+]([O-])c1ccc(C(c2sc3nc(-c4ccco4)nn3c2O)N2CCN(c3cccc(Cl)c3)CC2)cc1 (configuration not stated) | -1% | 2% | 7% | . | .
O=C1CC(=O)N(Cc2ccco2)C(=S)N1 | -4% | 0% | ? | 25 | 21µM*
